Common to all, as to conditions: mRNA level, 48 h; actives raise or lower the signal
Read-out in assay [1]: Cytochrome P450 4A22 (Homo sapiens) (UniProt Q5TCH4)
Description: LTEA_HepaRG_CYP4A22: Life Technologies and Expression Analysis (LTEA) Assay for Cytochrome P450 4A22 (CYP4A22) using HepaRG (AID 2283495). A digest of the protocol: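 Gene expression measured by qRT-PCR against three housekeeping genes (ACTB, GAPDH, POLR2A), with gain or loss fitted relative to 0.5% DMSO vehicle. HepaRG cultures received 48 h chemical treatment, top concentration 100 uM, half-log steps, duplicate wells.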

Read-out in assay [2]: Cytochrome P450 7A1 (Homo sapiens) (UniProt P22680)
Description: LTEA_HepaRG_CYP7A1: Life Technologies and Expression Analysis (LTEA) Assay for Cytochrome P450 7A1 (CYP7A1) using HepaRG (AID 2283496). A digest of the protocol: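 HepaRG, 48 h exposure, 8-pt half-log series from 100 uM, 0.5% DMSO vehicle, duplicates. Readout: TaqMan qRT-PCR mRNA vs three housekeeping genes; bidirectional curve fit against DMSO baseline.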

Read-out in assay [3]: Glutathione S-Transferase (GSTA2), GSTA2 (gene 2939)
Briefly: LTEA_HepaRG_GSTA2: Life Technologies and Expression Analysis (LTEA) Assay for Glutathione S-Transferase (GSTA2) using HepaRG (AID 2283497). Summed up:
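qRT-PCR readout of GSTA2 transcript, normalized to three housekeeping genes, fitted bidirectionally against 0.5% DMSO baseline. Differentiated HepaRG cells received compound for 48 h at 8 concentrations (top 100 uM, half-log steps).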

Read-out in assay [4]: Glutamate-cysteine ligase catalytic (GCLC), GCLC (gene 2729)
Description: LTEA_HepaRG_GCLC: Life Technologies and Expression Analysis (LTEA) Assay for Glutamate-cysteine ligase catalytic (GCLC) using HepaRG (AID 2283498). Summed up: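 HepaRG, 48 h exposure, 8-pt half-log series from 100 uM, 0.5% DMSO vehicle; TaqMan qRT-PCR for GCLC mRNA, housekeeping-normalized; bidirectional curve fit vs DMSO baseline.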

Read-out in assay [5]: Glutamate-cysteine ligase regulatory (GCLM), GCLM (gene 2730)
Description: LTEA_HepaRG_GCLM: Life Technologies and Expression Analysis (LTEA) Assay for Glutamate-cysteine ligase regulatory (GCLM) using HepaRG (AID 2283500). A digest of the protocol: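 Endpoint is GCLM transcript level by qRT-PCR, normalized to three housekeeping genes, after 48 h chemical exposure of human HepaRG cells (0.5% DMSO vehicle, top 100 uM, half-log dilutions). Fitting was bidirectional relative to DMSO.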

Read-out in assay [6]: Glutathione S-transferase M3 (GSTM3), GSTM3 (gene 2947)
Description: LTEA_HepaRG_GSTM3: Life Technologies and Expression Analysis (LTEA) Assay for Glutathione S-transferase M3 (GSTM3) using HepaRG (AID 2283501). Summed up:
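GSTM3 transcript levels came from Fluidigm TaqMan qRT-PCR normalized to three housekeeping genes, fitted in both directions against DMSO. HepaRG cultures received chemicals for 48 h in serum-free induction medium (0.5% DMSO), 8 half-log concentrations up to 100 uM, duplicate.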

Read-out in assay [7]: Heat shock 70 kDa protein 1 (HSPA1A), gene 3303
Briefly: LTEA_HepaRG_HSPA1A: Life Technologies and Expression Analysis (LTEA) Assay for Heat shock 70 kDa protein 1 (HSPA1A) using HepaRG (AID 2283502). A digest of the protocol:
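Cells were plated and cultured for 48 h, then switched to serum-free induction medium. Chemicals were added at eight half-log concentrations up to 100 uM for 48 h. RNA was then isolated and HSPA1A measured by qRT-PCR with bidirectional curve fitting against DMSO.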

Read-out in assay [8]: Hypoxia-inducible factor 1-alpha (Homo sapiens) (UniProt Q16665)
Briefly: LTEA_HepaRG_HIF1A: Life Technologies and Expression Analysis (LTEA) Assay for Hypoxia-inducible factor 1 (HIF1A) Trancription factor using HepaRG (AID 2283503). A digest of the protocol:
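HIF1A transcript level read by qRT-PCR (ACTB, GAPDH, POLR2A normalization) after 48 h chemical exposure of HepaRG cultures. Eight half-log concentrations, top 100 uM, 0.5% DMSO vehicle, duplicates; bidirectional curve fit against DMSO baseline.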

Read-out in assay [9]: 3-Hydroxy-3-Methylglutaryl-CoA Synthase 2 (HMGCS2), HMGCS2 (gene 3158)
Briefly: LTEA_HepaRG_HMGCS2: Life Technologies and Expression Analysis (LTEA) Assay for 3-Hydroxy-3-Methylglutaryl-CoA Synthase 2 (HMGCS2) using HepaRG (AID 2283504). Summed up:
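Readout is HMGCS2 transcript by qRT-PCR, housekeeping-normalised (ACTB/GAPDH/POLR2A) and fitted bidirectionally against 0.5% DMSO. Differentiated HepaRG cells received chemicals 48 h, duplicate wells, eight half-log concentrations topping at 100 uM.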

Read-out in the next assay: HGF (gene 3082)
Description: LTEA_HepaRG_HGF: Life Technologies and Expression Analysis (LTEA) Assay for Hepatocyte Growth Facto (HGF) using HepaRG (AID 2283505). A digest of the protocol: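 HGF transcript was quantified by TaqMan qRT-PCR against three housekeeping genes after 48 h treatment of HepaRG cells. Exposure ran in duplicate over eight half-log steps topping at 100 uM in 0.5% DMSO vehicle.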

Read-out in assay [10]: Insulin Like Growth Factor 1 (IGF1), IGF1 (gene 3479)
Briefly: LTEA_HepaRG_IGF1: Life Technologies and Expression Analysis (LTEA) Assay for Insulin Like Growth Factor 1 (IGF1) using HepaRG (AID 2283506). Summed up:
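Cells are thawed, plated and cultured 48 h, then exposed in duplicate to chemical (highest 100 uM, half-log steps, 0.5% DMSO) for another 48 h. Total RNA is analysed by Fluidigm qRT-PCR for IGF1 expression relative to vehicle.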

Read-out in assay [11]: Intercellular Adhesion Molecule 1 (ICAM1), ICAM1 (gene 3383)
Description: LTEA_HepaRG_ICAM1: Life Technologies and Expression Analysis (LTEA) Assay for Intercellular Adhesion Molecule 1 (ICAM1) using HepaRG (AID 2283507). Summed up:
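ICAM1 transcript levels measured by qRT-PCR, normalized to three housekeeping genes (ACTB, GAPDH, POLR2A), after 48 h chemical exposure of HepaRG cells. Duplicate eight-point half-log series from 100 uM in 0.5% DMSO; gain or loss fitted against vehicle.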

Read-out in assay [12]: Insulin-like growth factor-binding protein 1 (IGFBP1), IGFBP1 (gene 3484)
Briefly: LTEA_HepaRG_IGFBP1: Life Technologies and Expression Analysis (LTEA) Assay for Insulin-like growth factor-binding protein 1 (IGFBP1) using HepaRG (AID 2283508). A digest of the protocol: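 Read-out is qRT-PCR transcript level normalized to three housekeeping genes, fitted in both directions against 0.5% DMSO. Differentiated HepaRG cells received eight half-log concentrations (top 100 uM) in duplicate for 48 h in serum-free induction medium.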

Read-out in assay [13]: Interleukin 6 (IL6), IL6 (gene 3569)
Briefly: LTEA_HepaRG_IL6: Life Technologies and Expression Analysis (LTEA) Assay for Interleukin 6 (IL6) using HepaRG (AID 2283509). A digest of the protocol: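 qRT-PCR read-out of IL6 transcript, normalized to three housekeeping genes, after 48 h chemical exposure of HepaRG cells; 8-point half-log series, top 100 uM, 0.5% DMSO vehicle. Bidirectional curve fitting against DMSO baseline.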

Read-out in assay [14]: Interleukin 6 Receptor (IL6R), IL6R (gene 3570)
Description: LTEA_HepaRG_IL6R: Life Technologies and Expression Analysis (LTEA) Assay for Interleukin 6 Receptor (IL6R) using HepaRG (AID 2283510).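 As to AC50: differentiated human HepaRG liver cells in serum-free induction medium.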 A digest of the protocol:
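Cells were thawed, plated and cultured 48 h, then medium was changed to serum-free induction medium. Chemicals were added in duplicate (100 uM top, half-log steps, 0.5% DMSO) for 48 h. Lysates were analyzed by qRT-PCR for IL6R expression.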

Read-out in assay [15]: Potassium channel subfamily K member 1 (KCNK1), KCNK1 (gene 3775)
Description: LTEA_HepaRG_KCNK1: Life Technologies and Expression Analysis (LTEA) Assay for Potassium channel subfamily K member 1 (KCNK1) using HepaRG (AID 2283511). A digest of the protocol: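 HepaRG, 48 h exposure, 8-pt half-log series top 100 uM, 0.5% DMSO vehicle, duplicates. Readout: KCNK1 transcript by qRT-PCR (Fluidigm array), housekeeping-normalized; bidirectional curve fit relative to DMSO baseline.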

Read-out in assay [16]: JUN Transcription Factor, JUN (gene 3725)
Briefly: LTEA_HepaRG_JUN: Life Technologies and Expression Analysis (LTEA) Assay for JUN Transcription Factor using HepaRG (AID 2283513). A digest of the protocol:
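Read-out is JUN transcript level by TaqMan qRT-PCR, normalized to ACTB, GAPDH and POLR2A, after 48 h chemical treatment of HepaRG cells. Concentration-response spanned eight half-log points up to 100 uM in 0.5% DMSO.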

Read-out in assay [17]: Lipase C (LIPC), LIPC (gene 3990)
Briefly: LTEA_HepaRG_LIPC: Life Technologies and Expression Analysis (LTEA) Assay for Lipase C (LIPC) using HepaRG (AID 2283514). A digest of the protocol:
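HepaRG, 48 h exposure, 8-pt half-log series from 100 uM in 0.5% DMSO, duplicates. Readout: LIPC mRNA by Fluidigm qRT-PCR, housekeeping-normalized (ACTB/GAPDH/POLR2A). Gain or loss fitted bidirectionally against DMSO baseline.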

Read-out in assay [18]: Keratin 19 (KRT19), KRT19 (gene 3880)
Description: LTEA_HepaRG_KRT19: Life Technologies and Expression Analysis (LTEA) Assay for Keratin 19 (KRT19) using HepaRG (AID 2283512). Summed up:
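KRT19 transcript measured by TaqMan qRT-PCR, referenced to three housekeeping genes, after HepaRG cells received test chemicals for 48 h. Eight half-log concentrations, top 100 uM, 0.5% DMSO vehicle; increases and decreases both fitted.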

As a reminder, the AC50 is the midpoint of the concentration-response curve, whichever way the signal moves.

Activity calls are given as the source filed them. The calls were made as follows: active = hit-call score of the fitted dose curve at least 0.9, where 1 is the maximum; inactive = score below 0.9.

Chain of Hypoxia-inducible factor 1-alpha (Homo sapiens) (Q16665 whole entry, looked up): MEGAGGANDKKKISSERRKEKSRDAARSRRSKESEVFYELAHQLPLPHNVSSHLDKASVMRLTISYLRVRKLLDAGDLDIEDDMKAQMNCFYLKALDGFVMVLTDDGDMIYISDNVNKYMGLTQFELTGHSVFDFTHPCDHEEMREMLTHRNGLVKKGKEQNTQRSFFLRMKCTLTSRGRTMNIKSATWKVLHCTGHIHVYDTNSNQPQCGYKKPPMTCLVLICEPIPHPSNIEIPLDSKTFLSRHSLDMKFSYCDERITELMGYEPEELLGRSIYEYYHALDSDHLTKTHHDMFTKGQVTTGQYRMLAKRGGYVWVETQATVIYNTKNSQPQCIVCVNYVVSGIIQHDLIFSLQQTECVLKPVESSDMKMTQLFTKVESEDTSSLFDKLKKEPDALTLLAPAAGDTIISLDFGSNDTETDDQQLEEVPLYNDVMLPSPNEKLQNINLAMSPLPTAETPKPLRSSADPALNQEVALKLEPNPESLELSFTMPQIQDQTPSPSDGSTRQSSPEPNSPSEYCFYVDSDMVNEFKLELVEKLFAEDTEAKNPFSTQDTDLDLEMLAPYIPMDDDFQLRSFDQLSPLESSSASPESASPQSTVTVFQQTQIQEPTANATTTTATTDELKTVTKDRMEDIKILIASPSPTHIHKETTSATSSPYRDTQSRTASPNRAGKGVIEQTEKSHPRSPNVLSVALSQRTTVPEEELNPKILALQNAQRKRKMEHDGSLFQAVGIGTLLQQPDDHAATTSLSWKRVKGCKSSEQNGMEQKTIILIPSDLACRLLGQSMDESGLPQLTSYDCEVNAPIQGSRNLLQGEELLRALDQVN

With `OCCC(F)(F)C(F)(F)C(F)(F)C(F)(F)C(F)(F)C(F)(F)C(F)(F)C(F)(F)F`, the result in assay [1], in [2], in assay [3], in assay [4], in assay [5] and in [6] was inactive. Moreover, the compound was classed as inactive (in [7]; in assay [8]; in assay [9]; in the assay with HGF (gene 3082); in [10]; in assay [11]). Moreover, the call in assay [12], in assay [13], in [14], in assay [15], in assay [16] and in assay [17] was inactive.

For the compound `CC(C)(C)c1ccc(O)c(C(C)(C)C)c1`, the outcome in [1], in assay [2], in assay [3], in assay [4], in assay [5] and in assay [6] was inactive. The compound was classed as inactive (in assay [7]; in [8]; in [9]; in the assay with HGF (gene 3082); in assay [10]; in assay [11]). Also, the result in [12], in assay [14] and in assay [17] was inactive. Moreover, in assay [15], the AC50 was 0.0804 µM (active).

Regarding `CCC(=C(c1ccc(O)cc1)c1ccc(OCCN(C)C)cc1)c1ccccc1`, the result in [1], in assay [2], in assay [3], in [4], in assay [5] and in [6] was inactive. For the same compound, the outcome (with HGF (gene 3082); in assay [15]; in [17]) was inactive. Besides, the AC50 in [7] was 69.4 µM (active); in assay [8], 83.8 µM (active); in assay [9], 91.7 µM (active); in assay [10], 93.4 µM (active); in [11] it was 67.9 µM (active); in [12], 76.5 µM (active). The figures for the AC50 in assay [13] and in assay [14] were 91.8 µM (active) and 93.2 µM (active), respectively.

Take `OCCC(F)(F)C(F)(F)C(F)(F)C(F)(F)C(F)(F)C(F)(F)F`: the result in assay [1], in assay [2], in [3], in assay [4], in assay [5] and in assay [6] was inactive. The call (in assay [7]; in assay [8]; in [9]; with HGF (gene 3082); in [10]; in [11]) was inactive. Besides, the compound was called inactive in [12], in assay [14], in assay [15], in [18] and in [17].
